Experimental data taken from PubChem BioAssay AID1347156 (National Center for Advancing Translational Sciences (NCATS), 2019).
Results filed as inconclusive are left out. Unmarked numbers belong to inactive results. Activity calls are given as the source filed them. Calls come from the whole dose curve; as a rule, active = well fitted cell-killing curve with a large enough effect; inconclusive = small, poorly fitted or top-dose-only effect; inactive = flat fitted curve, though single readings scatter.
% is set by controls: 0 for no effect and ±100 for the full control effect; potency is the fitted concentration of half-maximal effect.

Assay: DAPI mCherry counterscreen qHTS for Zika virus inhibitors; note: nearly all actives have a fitted effect of over 55% in size
Conditions: Vero cells, DAPI nuclear count cytotoxicity, imaging 48-72 h, infected with Zika reporter virus, MOI 1; series mostly up to 32.6 µM; activity change, negative = cell loss: at the top concentration
In short: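 Imaging read-out after fixation and Hoechst nuclear staining: percent infection from mCherry-positive cells (above 3 SD of negative controls) and nuclear counts. Setup: Vero cells pre-plated overnight, compound added, infected with ZIKV-mCherry (MOI 1), 48-72 hrs, 37 degrees C.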
For `N#CC(c1ccc(Cl)cc1)c1c(Cl)cc(-n2ncc(=O)[nH]c2=O)cc1Cl` (stereo unspecified), the Potency was 25.1 µM (active). With `CN(CC(=O)N(Cc1ccc(C2CCCCC2)cc1)c1ccc(C(=O)O)cc1)S(=O)(=O)c1c(F)c(F)c(F)c(F)c1F` the Potency was 5.62 µM (active). In the case of `COc1ccc(NS(=O)(=O)c2ccc3c(c2)[C@H]2C=CC[C@H]2[C@@H](c2ccc(C(=O)O)cc2)N3)cc1`, the “activity change, negative = cell loss” value was -18%. For `Cc1nn2c(=O)cc(COC(=O)c3ccc(NC(=O)c4ccc(C(C)(C)C)cc4)cc3)nc2s1`, the Potency was 28.2 µM (active). For `C[C@H](NC(=O)C(=O)Nc1ccccc1C(C)(C)C)C(=O)N[C@@H](CC(=O)O)C(=O)COc1c(F)c(F)cc(F)c1F`, the “activity change, negative = cell loss” value was -2.7%. In the case of `N#CC(C#N)=C(N)/C(C#N)=C/c1cc(O)c(O)c(O)c1`, the “activity change, negative = cell loss” value was -9.4%. For `O=C(Nc1ccccc1)c1ccc2c(O)c(S(=O)(=O)c3ccc(Cl)cc3)c(=O)[nH]c2c1`, the “activity change, negative = cell loss” value was -8.31%. In the case of `Cc1cc(-c2ccc(N=Nc3ccc4c(S(=O)(=O)O)cc(S(=O)(=O)O)c(N)c4c3O)c(C)c2)ccc1N=Nc1ccc2c(S(=O)(=O)O)cc(S(=O)(=O)O)c(N)c2c1O`, the “activity change, negative = cell loss” value was -8.92%. In the case of `COc1ccc(Br)cc1S(=O)(=O)NC(=O)/C=C/c1ccccc1Cc1ccc2ccccc2c1`, the Potency was 31.6 µM (active). For `O=c1cc(-c2ccccc2)oc2cc(O)c(O)c(O)c12`, the “activity change, negative = cell loss” value was -18.4%. With `Cc1ccc([C@@H]2CC=C(C(=O)O)[C@H](c3ccc(C(C)(C)C)cc3)N2S(=O)(=O)c2ccc(C)cc2)cc1` the Potency was 31.6 µM (active). For `O=C(Nc1ccc(-c2ccc(Cl)c(Cl)c2)cc1)C1=C(O)c2ccccc2S(=O)(=O)N1`, the Potency was 8.91 µM (active). In the case of `O=C(O)c1c(Br)c(Br)c(Br)c(Br)c1C1c2ccc(O)cc2Oc2cc(O)ccc21`, the Potency was 20 µM (active). In the case of `O=C(O)c1cc(-c2ccc(C(F)(F)F)cc2)nc2n[nH]c(-c3ccccc3)c12`, the “activity change, negative = cell loss” value was -12.5%. In the case of `COc1ccc(S(=O)(=O)Nc2cc(-c3c(O)ccc4ccccc34)c(O)c3ccccc23)cc1`, the Potency was 10 µM (active). In the case of `COc1cccc(C(=O)Nc2ccc(C(=O)OCc3cc(=O)n4nc(C5CC5)sc4n3)cc2)c1`, the Potency was 5.62 µM (active). In the case of `O=C(O)c1ccccc1Nc1cccc(OCc2ccc3ccccc3n2)c1`, the Potency was 31.6 µM (active). In the case of `O=S(=O)(O)c1cc(O)c2c(N=Nc3ccc(Nc4ccccc4)c4c(S(=O)(=O)O)cccc34)cc(S(=O)(=O)O)cc2c1`, the “activity change, negative = cell loss” value was -9.05%. With `O=S(=O)(O)c1ccc2c(N=Nc3ccc(S(=O)(=O)O)c4ccccc34)c(O)c(S(=O)(=O)O)cc2c1` the “activity change, negative = cell loss” value was -4.02%. In the case of `Cc1cc(OCCCc2c(C(=O)O)n(Cc3cccnc3)c3c(-c4c(COc5ccc(N6CCN([S+](C)(=O)[O-])CC6)cc5)nn(C)c4C)cccc23)cc(C)c1Cl`, the Potency was 14.1 µM (active). For `CCS(=O)(=O)c1cccc(C(=O)Nc2ccc(-c3nc4ccccc4s3)c(O)c2)c1`, the Potency was 14.1 µM (active). In the case of `Cc1ccc(NC(=O)c2ccc3c(O)c(S(=O)(=O)c4ccccc4)c(=O)[nH]c3c2)cc1Cl`, the “activity change, negative = cell loss” value was -17%. With `Cc1cc(C(C#N)c2ccc(Cl)cc2)c(Cl)cc1NC(=O)c1cc(I)cc(I)c1O` (stereo unspecified) the Potency was 8.91 µM (active). For `CC1(C)CCC(CN2CCN(c3ccc(C(=O)NS(=O)(=O)c4ccc(NCC5CCOCC5)c([N+](=O)[O-])c4)c(Oc4cnc5[nH]ccc5c4)c3)CC2)=C(c2ccc(Cl)cc2)C1`, the Potency was 5.62 µM (active). In the case of `Cc1cccc(C(=O)Nc2ccc(C(=O)OCc3cc(=O)n4nc(C5CC5)sc4n3)cc2)c1`, the Potency was 15.8 µM (active). For `O=C(O)c1cc(-n2c(/C=C\c3ccc(F)cc3)nc3ccccc3c2=O)ccc1Cl`, the “activity change, negative = cell loss” value was -13.5%. In the case of `O=C(O)c1ccc(NC(=O)c2cn(-c3ccccc3)nc2-c2ccc(Br)cc2)cc1`, the Potency was 35.5 µM (active). For `O=C(O)c1ccc(S(=O)(=O)N(Cc2ccc(OC(F)(F)F)cc2)c2ncc(C(F)(F)F)cc2Cl)cc1`, the Potency was 25.1 µM (active). With `COc1cc(/C=C(\C#N)C(=O)Nc2nnc(C(F)(F)F)s2)ccc1OCc1ccc(C(F)(F)F)cc1C(F)(F)F` the Potency was 7.08 µM (active). For `COc1ccc(-c2ccccc2)cc1NS(=O)(=O)c1cc(Cl)cc(Cl)c1O`, the Potency was 11.2 µM (active). In the case of `CCN(Cc1cccc(S(=O)(=O)O)c1)c1ccc(C(=C2C=CC(=[N+](CC)Cc3cccc(S(=O)(=O)O)c3)C=C2)c2ccccc2S(=O)(=O)[O-])cc1`, the “activity change, negative = cell loss” value was -4.87%.
